This is one part of a sample in which hits are shown more often than they occur.
FECH inh: inhibitors of human ferrochelatase, primary screen, biochemical, purified FECH, Ni-mesoporphyrin absorbance; Ferrochelatase, mitochondrial (Homo sapiens), P22830; Ni-mesoporphyrin absorbance 550 nm; calls only at 10 µM (by protocol); actives 3.3% (n = 20,000);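 active = enzyme reaction rate more than 3 SD below the solvent-only control wells on the same plate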;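 note: lower slope than DMSO wells means FECH inhibition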
Target sequence (P22830 whole entry, looked up): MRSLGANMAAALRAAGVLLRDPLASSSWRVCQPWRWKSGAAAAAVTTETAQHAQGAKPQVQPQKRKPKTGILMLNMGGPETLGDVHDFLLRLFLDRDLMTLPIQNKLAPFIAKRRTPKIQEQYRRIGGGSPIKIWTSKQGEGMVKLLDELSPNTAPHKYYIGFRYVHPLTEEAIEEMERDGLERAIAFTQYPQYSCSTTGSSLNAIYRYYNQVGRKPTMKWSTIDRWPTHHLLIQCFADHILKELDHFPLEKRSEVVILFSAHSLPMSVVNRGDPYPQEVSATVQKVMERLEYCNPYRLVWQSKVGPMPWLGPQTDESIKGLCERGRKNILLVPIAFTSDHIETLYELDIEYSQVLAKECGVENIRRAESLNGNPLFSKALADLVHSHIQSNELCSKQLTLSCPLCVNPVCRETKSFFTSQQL
An asterisk follows results filed as active; i = inactive; + = active, no number.

SMILES	FECH inh
Cc1ccc(C)c(NC(=O)CCNc2nccc(N3CCC(O)C3)n2)c1 (centres undefined)	i
O=c1cc(CNc2cccc(C(F)(F)F)c2)nc2nc(NCc3ccc(Cl)cc3)[nH]n12	i
CC(=O)c1ccc(NC(=O)CN2CCCN(Cc3ccccc3)S2(=O)=O)cc1	i
COc1ccc(CNc2nc3nc(CNc4ccccc4F)cc(=O)n3[nH]2)cc1	i
COc1ccc(CNC(=O)CN2C(=O)C3CCCCN3C(=O)c3ccccc32)cc1 (centres undefined)	i
Cc1nc2nc(C)c(NC(=O)Nc3cccc(Cl)c3)c(=O)n2[nH]1	i
Cc1ccc(Cl)cc1N1CCN(C(=O)c2nc3ccccc3n(C)c2=O)CC1	i
Cc1ccc(-c2cccc(C(=O)O)c2)nn1	i
CCc1ccc2c(c1)-c1ccccc1S(=O)(=O)N2CC(=O)Nc1ccccc1C(=O)N1CCCC1	i
Cc1cccc(CN2CCN(CC(=O)Nc3ccc(F)cc3)S2(=O)=O)c1	+
O=C(CSc1cc(N2CCCCC2)ncn1)NC1CCCC1	+
Cc1nc2ccc(CC(=O)N(C)Cc3ccccc3OCC(C)C)cc2[nH]1	i
CCCN(C)Cc1ccc(C(=O)Nc2ccc3c(c2)COC3)cc1	i
Cc1[nH]cnc1C(=O)NC(c1ccncc1)c1ccc(Cl)cc1 (centres undefined)	i
Cc1ccc(NCc2nc3nc(C)c(Cc4ccc(Cl)cc4)c(=O)n3[nH]2)cc1	i
CCCc1c(C)nc2ncnn2c1Sc1ccc(NS(=O)(=O)c2cc(OC)ccc2OC)cc1	i
Cc1ccc(-c2ccc3cc[nH]c(=O)c3c2)c2cccnc12	i
O=S(=O)(c1ccc(Cl)cc1)N1CCN(Cc2nc3cccnc3n2-c2cccc(F)c2)CC1	i
Cc1ccc2c(c1)c(CNC1CCN(C(=O)C3CCCO3)CC1)nn2C (centres undefined)	i
O=C(O)c1[nH]ncc1CN1CCC1c1ccc(F)cc1 (centres undefined)	i
COc1ccc(OC)c(-c2nc(Cn3cc(CCO)cn3)c(C)o2)c1	i
Cc1cccc(C)c1C(=O)N1CC[C@@](C)(O)[C@@H](Cc2ccccc2)C1	+
CCOC(=O)c1ccc(NC(=O)CN2CCN(Cc3ccc(F)cc3Cl)S2(=O)=O)cc1	i
COc1ccc(C2C=C(c3ccc(Cl)cc3)Nc3nc(NC(=O)CCC(=O)O)nn32)cc1 (centres undefined)	i
CC(=O)Nc1ccc(S(=O)(=O)N2CCN(c3nc(C)cc(N(C)C)n3)CC2)cc1	i
SMILES	FECH inh
COc1ccc(NC(=O)CN2CCCN(Cc3ccc(C)cc3)S2(=O)=O)cc1	i
COc1ccc(NC(=O)CSc2cc(N3CCCCC3)ncn2)cc1	i
Cc1ccc(-n2c(CN3CCN(S(=O)(=O)c4cccs4)CC3)nc3cccnc32)cc1	+
Cc1cccn2c(CC(=O)NCCc3csc(-c4ccncc4)n3)cnc12	i
CCOc1ccc(NC(=O)CN2CCN(Cc3ccc(F)cc3)S2(=O)=O)cc1	i
O=C(c1csc(S(=O)(=O)NCCCc2ccccc2)c1)N1CCCC1	i
Cc1ccc(-c2noc(C3CCN(C(=O)C(NC(=O)c4ccco4)C(C)C)CC3)n2)cc1 (centres undefined)	i
Cc1ccc(C(=O)N(C)CCn2cc(C(=O)N3CCSCC3)nn2)cc1F	i
CCOc1ccccc1C(=O)Nc1ccccc1SCc1cc(=O)n2c(ncn2C(C)C)n1	i
Cc1ccc(CNC(=O)CN2CCN(Cc3ccc(F)cc3Cl)S2(=O)=O)cc1	i
Cc1cc(C)n2nc(CN(C(=O)Cc3ccccc3)c3ccc(F)cc3)nc2n1	i
CCCc1nc(N(C)Cc2cnc(NC)nc2)c2cnn(C)c2n1	i
CCc1c(C)nc2ncnn2c1Sc1ccc(NC(=O)c2ccc(OC)c(OC)c2)cc1	+
Cc1cc(NC(=O)CCC2CCCC2)n(-c2ncnc3c2cnn3-c2ccc(Cl)cc2)n1	i
CCN1CCN(Cc2cc(=O)n3[nH]c(-c4ccc(C(C)(C)C)cc4)nc3n2)CC1	i
Cc1cccc(N(CC(=O)N(C)Cc2n[nH]c3c2CCCCC3)S(C)(=O)=O)c1	i
CCOC(=O)C1CCCN(S(=O)(=O)c2cc(N3C(=O)CCS3(=O)=O)ccc2C)C1 (centres undefined)	+
CCN(CCCNC(=O)C1CCCN1c1nnc(N2CCCC2=O)s1)Cc1ccccc1 (centres undefined)	i
Cc1cccc(N(Cc2nc3nc(C)cc(C)n3n2)C(=O)CCc2ccccc2)c1	i
Cc1cc(CNC(=O)CC2=CCCCC2)no1	i

Screening results (PubChem)
